Results filed as inconclusive are left out. Entries that show only a call come without a potency. The source made the active and inactive calls. Calls come from the whole dose curve; as a rule, active = well fitted inhibition curve with a large enough effect; inconclusive = small, poorly fitted or top-dose-only effect; inactive = flat fitted curve, though single readings scatter.

In this test the test system is CRL-7250. The test is described as follows: qHTS assay to identify novel small-molecules to repurpose for Merkel cell carcinoma treatment (AID 1296009). Note: nearly all actives have a fitted effect of over 60% in size. The settings on record: MCC and control cell lines, CellTiter-Glo viability, 72 h; series mostly up to 92 µM. The method, boiled down:
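After compound transfer in DMSO, plates were kept 72 hr at 37 degree celsius. Luminescent ATP signal from CellTiter-Glo served as viability measure, normalized against DMSO and no-cell controls.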
A general note: Quantitative high-throughput screening tests each substance at several concentrations.
On to `CC(=O)O[C@@H]1[C@H](O[C@@H]2O[C@@H](CO)[C@H](O)[C@H]2O)[C@@H](O[C@@H]2O[C@@H](C)[C@H](O[C@@H]3OC[C@@H](O)[C@H](O)[C@H]3O)[C@@H](O)[C@H]2O)[C@H](OC(=O)[C@]23CCC(C)(C)C[C@H]2C2=CCC4[C@@]5(C)CC[C@H](O[C@@H]6O[C@H](C(=O)O)[C@@H](O)[C@H](O)[C@H]6O[C@@H]6O[C@H](CO)[C@H](O)[C@H](O)[C@H]6O)[C@@](C)(C=O)C5CC[C@@]4(C)[C@]2(C)CC3)O[C@@H]1C` (some centres not stated), for which the outcome was “inactive [at 9.27 µM]”. On to `Cc1nnc(-c2ccc3occ(-c4ccc(S(C)=O)cc4)c3c2)o1` (configuration not stated), for which the Potency result was “inactive”.

With `C=C1CC2C3(C)C(O)CC(=O)C(C)(C)C3C(O)C(OC(C)=O)C2(C)C2C(=O)OC(C)(C(=O)OC)C(=O)C12C` (configuration not stated), the Potency result is “inactive”.

`CC1(C)CC2C3=CCC4C5(C)CCC(OC6OC(CO)C(O)C(OC7OC(CO)C(O)C(OC8OC(CO)C(O)C(OC9OC(COC%10OC(CO)C(O)C(O)C%10O)C(O)C(O)C9O)C8O)C7O)C6O)C(C)(C)C5CCC4(C)C3(C)CCC2(C(=O)O)CC1O` (configuration not stated): the outcome is “inactive [at 9.27 µM]”.

In the case of `CC(=O)N(O)CCCCCN1C(=O)CCC1=O`, the Potency result was “inactive”. Turning to `CC12CCC3c4ccc(O)cc4CCC3C1CCC2OC1OC(C(=O)O)C(O)C(O)C1O` (configuration not stated), the Potency result was “inactive”. On the same count and under the same terms, the same measure for `CC1(C)O[C@@]2(C)CC[C@@H]1C[C@@H]2OC1OC(CO)C(O)C(O)C1O` (some centres not stated): “inactive”; for `NC(=O)c1cccc(-c2cc(O)cc(OC(=O)NC3CCCCC3)c2)c1`: “inactive”; for `COC(=O)c1[nH]c(=O)c2ccccc2c1-c1ccc[nH]1`: “inactive”. For the compound `CC(=O)O[C@@H]1C(=O)C(C)=C(CCC(C)CC(=O)O)[C@@]2(C)CCCC(C)(C)C12` (some centres not stated), the Potency entry was “inactive”.

For the compound `COc1cc2c(cc1O)CC(O)(CO)C(CO)C2c1ccc(OC2OC(CO)C(O)C(O)C2O)c(OC)c1` (configuration not stated), the Potency entry is “inactive”. With `COc1cc(C(O)C(CO)Oc2ccc(CCCO[C@@H]3O[C@@H](C)[C@H](O)[C@@H](O)[C@H]3O)cc2OC)ccc1O` (some centres not stated), the Potency entry is “inactive”.
